Bioassay records: PubChem BioAssay, ICCB-Longwood Screening Facility, Harvard Medical School
RVFV N-RNA FP: blocks Rift Valley Fever Virus nucleoprotein binding to RNA. % bound, % (test concentration not listed). RVFV N-RNA binding, fluorescence polarization; stronger effect = lower value. hit rate 0.1% among 20,000; in the data active means % bound below about 75%
Target sequence (P21700 whole entry, looked up): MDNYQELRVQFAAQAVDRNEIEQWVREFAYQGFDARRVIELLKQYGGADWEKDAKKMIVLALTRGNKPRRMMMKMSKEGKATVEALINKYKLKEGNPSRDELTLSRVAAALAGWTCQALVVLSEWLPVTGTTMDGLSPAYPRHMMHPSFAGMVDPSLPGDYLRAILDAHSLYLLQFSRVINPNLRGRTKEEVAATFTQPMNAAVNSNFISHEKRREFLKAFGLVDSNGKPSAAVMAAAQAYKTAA
The depositor's hits bear a star; ! = a repeat was not active. This is one part of a sample in which hits are shown more often than they occur.

SMILES	RVFV N-RNA FP
O=C(NCCSc1nnnn1-c1ccccc1)c1ccco1	94
COc1cc2nc(N3CCCN(C)CC3)nc(NC3CCN(Cc4ccccc4)CC3)c2cc1OC	101
CCOC(=O)/C(C#N)=C/c1sccc1C	94
COC(=O)c1cc(S(=O)(=O)NC2CCCCNC2=O)oc1C (configuration not stated)	100
CCc1nnc2sc(-c3ccc(NC(=O)c4cccnc4)cc3)nn12	103
CC(C)c1ccc(N2C(=O)C=CC2=O)cc1	83
O=C(ON=C(c1cccs1)c1cccs1)c1ccc(Cl)cc1	97
CN(C)/C=N/NC(=O)c1cc(COc2cc(Cl)cc(Cl)c2)on1	106
CCc1ccc(C=C2C(=O)N(C)C(=O)N(C)C2=O)cc1	92
O=C1C=CC(=O)C(c2ccc(C(=O)O)cc2)=C1	52*
COc1ccc(C(=O)CSc2nc(=O)n3cc(C)ccc3n2)cc1	101
COc1ccc2c(c1)O/C(=C\c1cccc(OC(=O)N3CCOCC3)c1)C2=O	97
O=C(Nc1nnc(-c2ccc3c(c2)CCCC3)o1)C1CC1	105
Cc1nnc(C)n1N1C(=O)c2cccc3cccc(c23)C1=O	88
CCOC(=O)/C(C#N)=C/c1ccc(-c2cccs2)s1	19*
S=C(NNc1ccccc1)c1ccccc1	77
CCCC(C)C(=O)NCc1ccccc1 (configuration not stated)	92
Oc1ccc2nnc3c(Br)cnn3c2c1	41*
c1ccc(CCN2CCN(c3ccccc3)CC2)cc1	97
COc1ccccc1C(=O)NCc1ccccc1C	95
CCCC(=O)ON1C(=O)c2cccc3cccc(c23)C1=O	98
O=C1/C(=C/c2ccccc2)Oc2c1ccc(O)c2CN1CCCC1	106
O=C(c1ccco1)N1N=C(c2c(-c3ccccc3)c3cc(Cl)ccc3[nH]c2=O)CC1c1ccco1 (configuration not stated)	97
Oc1cccc(CN2CCN(Cc3ccccc3)CC2)c1	93
CC1CC(=O)Nc2ccccc2N1S(=O)(=O)c1cccc2nonc12 (configuration not stated)	91
SMILES	RVFV N-RNA FP
CCc1nc(Cc2nc3ccccc3[nH]2)no1	95
COc1ccc2nc3cc(Cl)ccc3c(Nc3cc(CN4CCCC4)c(O)c(CN4CCCC4)c3)c2n1	103
O=C1Nc2ccccc2/C1=C\c1c(Cl)[nH]c2ccccc12	103
Nc1c(Br)cc(Br)cc1Br	97
CN(CC(=O)N1CCC(C(N)=O)CC1)S(=O)(=O)c1ccc(Br)cc1	83
CN(C1CCCCC1)S(=O)(=O)c1ccc(C(=O)Nc2nnc(-c3cccnc3)o2)cc1	96
Cc1ccnc(SCc2cc(=O)c(OC(=O)c3ccc4c(c3)OCO4)co2)n1	95
COC1C2C3CC4C5C3C1C5C(O)(c1ccccc1)C42 (configuration not stated)	91
CCCN(CCC)S(=O)(=O)c1ccc(C(=O)NC2=C(C(=O)OC)SCC2)cc1	96
Cc1ccc(C(=O)Nc2ccc(S(=O)(=O)O)c3cc(S(=O)(=O)O)cc(S(=O)(=O)O)c23)cc1NC(=O)c1cccc(NC(=O)Nc2cccc(C(=O)Nc3cc(C(=O)Nc4ccc(S(=O)(=O)O)c5cc(S(=O)(=O)O)cc(S(=O)(=O)O)c45)ccc3C)c2)c1	6.7*!
CCNC(=O)CC1S/C(=N\N=C\c2ccc(C)o2)NC1=O (configuration not stated)	95
O=C1C=C(O)c2cccc3cccc1c23	45*
COc1ccc(CC(=O)NC(C)c2nnc(SCC(=O)Nc3cc(C)ccc3OC)n2C)cc1 (configuration not stated)	99
CCCCn1c(CCCNC=O)nc2ccccc21	95
CCCNC(=O)COc1coc(CSc2nncn2C)cc1=O	101
CC1=C(CCN2CCN(c3ccccc3)CC2)C(C)(C)CCC1	89
CCOC(=O)CSc1nc(C#N)c(SCC(=O)OCC)s1	99
O=C(Nc1ccc(Cl)c(Cl)c1)Nc1ncc2c(n1)CC(c1ccco1)CC2=O (configuration not stated)	92
NNc1nccc(C(F)(F)F)n1	99
Cc1cc(F)ccc1S(=O)(=O)Nc1ccc2c(c1)N(C(=O)C1CC1)CCC2	88
CC(C)CC(=O)Nc1ccccc1C(F)(F)F	94
Brc1ccc(-c2nnc3sc(CN4CCc5ccccc54)cn23)cc1	93
O=C(NCc1ccco1)NC1CC(=O)N(c2ccccc2)C1 (configuration not stated)	93
Cc1ccc(NC(=S)NCCCO)c(C)c1	98
Cc1cccn2cc(CNC(=O)CC3CCCCC3)nc12	100
SMILES	RVFV N-RNA FP
CCOC(=O)/C(C)=N\O	93
CN(C)c1cc(-c2ccccc2)oc(=O)c1Cl	95
COC(=O)c1cc(-c2ccc(OC)cc2)n[nH]1	89
CC(C)OC(=O)CC1C(=O)NCCN1C(=S)NC(=O)C1CCCCC1 (configuration not stated)	96
CC(CN(C)C)CN1c2ccccc2CCc2ccccc21 (configuration not stated)	94
C=CCN(CC=C)S(=O)(=O)c1ccc(NC(=O)c2cccnc2)cc1	85
N#CC(C#N)=Cc1c(-c2ccccc2)nc2n1CCS2	96
CCCCc1cc(=O)oc2c(CN(C)C)c(O)ccc12	92
CC1CCN(Cc2c(F)cccc2F)CC1	99
c1ccc(-c2noc(-c3cccs3)n2)cc1	99
CCN(CC)CCNC(=O)c1c(C)[nH]c(/C=C2\C(=O)Nc3ccc(Cl)cc32)c1C	109
N#CCCS(=O)(=O)c1ccc(-c2ccc(S(=O)(=O)CCC#N)cc2)cc1	91
CC(=O)Nc1nc(-c2ccccc2)nc2sc(C#N)c(C)c12	103
COC(=O)C1=C(N)Oc2cc(C)[nH]c(=O)c2C12C(=O)N(CC(C)C)c1ccccc12 (configuration not stated)	91
Cc1ccc(NC(=O)CN=C2NC(C)(C)Cc3ccccc32)cc1	88
N#CCn1ccn(-c2cccc3ccccc23)c(=O)c1=O	98
O=C(CN1CCOCC1)N/N=C/c1ccccc1	97
COc1cc(C2Nc3cc(Cl)ccc3O2)cc(OC)c1OC (configuration not stated)	101
CCN(CC)Cc1c(O)ccc2c1O/C(=C\c1ccc(C(=O)OC)cc1)C2=O	59
CCc1ccc(NC(=S)NC(=O)/C=C/c2ccco2)cc1	82
ONC(=Nc1ccccc1)c1cccnc1	101
